{"source": "PubChem BioAssay AID624094", "about": "(National Center for Advancing Translational Sciences (NCATS), 2012)", "note": "Records with an inconclusive call do not appear. Active and inactive are the calls of the source. The call rests on the fitted dose curve; in most records, active means well fitted inhibition curve with a large enough effect; inconclusive means small, poorly fitted or top-dose-only effect; inactive means flat fitted curve, though single readings scatter."}
{"molecular_target": "Dual specificity protein kinase CLK4 (Homo sapiens) (UniProt Q9HAZ1)", "sequence (Q9HAZ1 whole entry, looked up)": "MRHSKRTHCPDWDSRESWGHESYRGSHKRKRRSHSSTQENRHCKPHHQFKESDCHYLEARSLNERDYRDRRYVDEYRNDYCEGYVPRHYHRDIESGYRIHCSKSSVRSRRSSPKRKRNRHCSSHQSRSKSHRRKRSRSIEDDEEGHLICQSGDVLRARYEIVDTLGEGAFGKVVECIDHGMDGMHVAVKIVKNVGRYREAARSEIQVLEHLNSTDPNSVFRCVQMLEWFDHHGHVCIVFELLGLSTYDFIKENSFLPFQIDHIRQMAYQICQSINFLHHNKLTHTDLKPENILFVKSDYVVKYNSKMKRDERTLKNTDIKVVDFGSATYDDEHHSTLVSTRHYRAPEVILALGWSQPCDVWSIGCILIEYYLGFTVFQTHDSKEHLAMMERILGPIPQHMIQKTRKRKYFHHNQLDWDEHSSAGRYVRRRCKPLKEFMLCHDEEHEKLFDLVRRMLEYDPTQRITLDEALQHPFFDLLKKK", "assay": "Confirmation Assay for Inhibitors of Clk4 (Kinase-Glo Assay): KU probe", "settings": "recombinant Clk4, Kinase-Glo ATP luminescence; series mostly up to 76.9 µM", "procedure": "NIH Molecular Libraries Probe Production Centers Network [MLPCN] NIH Chemical Genomics Center [NCGC] MLPCN Grant: 1R03MH084827-01 Assay Submitter (PI): Tom Misteli NCGC Assay Overview: Clk4 (Invitrogen, cat# PV3839) was assayed using ATP and the RS repeat peptide (AnaSpec cat # 61722) as substrates. Following the Clk4 reaction, the remaining ATP levels were detected using Promega Kinase-Glo technology wherein the remaining ATP from the kinase reaction is detected using Ultra-Glo luciferase and D-luciferin which generates a bioluminescence signal from the ATP.\nNCGC Assay Protocol Summary: Two uL/well of substrate-buffer solution (100 uM RS peptide, 1 uM ATP, 25 mM Tris pH7.5, 10 mM MgCl2, 0.5 mM EGTA, 2.5 mM DTT, 0.01% Triton X-100 final concentration) was dispensed into 1536-well, assay plates (Greiner, solid white medium-binding plates) with Aurora Discovery BioRAPTR Flying Reagent Dispenser (FRD; Beckton-Dickenson). Using a Kalypsys pin tool equipped with a 1536-pin tool, 23 nL of compound solution was transferred to the assay plate. One uL/ well Clk4-buffer solution (25 nM Clk4, 25 mM Tris pH 7.5, 10 mM MgCl2, 0.5 mM EGTA, 2.5 mM DTT, 0.01% Triton X-100, final concentrations) was then added using the FRD yielding a total kinase reaction volume of 3 uL/ well. After 4.5 hours of room temperature incubation, 3 uL Kinase-Glo reagent was added for a final assay volume of 6 uL/ well. Luminescence was detected with the ViewLux plate reader (Perkin Elmer, Waltham, MA) after 5 min incubation using a 5 second exposure time and 2x binning."}
{"smiles": "Clc1cc(CNc2ccnc(-c3ccc4c(c3)OCO4)n2)ccn1", "Potency": "3.68 µM (active)"}
{"smiles": "c1nc(NCC2CCCCC2)c2cc(-c3ccc4c(c3)OCO4)ccc2n1", "Potency": "0.0654 µM (active)"}
{"smiles": "COc1cccc(-c2nccc(NCc3ccc(Cl)c(Cl)c3)n2)c1", "Potency": "14.6 µM (active)"}
{"smiles": "Clc1ccc(CNc2nccc(-c3ccc4c(c3)OCCO4)n2)cc1Cl", "Potency": "0.116 µM (active)"}
{"smiles": "c1cc(CNc2ccnc(-c3ccc4c(c3)OCO4)n2)ccn1", "Potency": "16.4 µM (active)"}
{"smiles": "O=C(Nc1ccnc(-c2ccc3c(c2)OCO3)n1)c1cnc(Cl)c(Cl)c1", "Potency": "inactive"}
{"smiles": "Cc1noc(C)c1-c1nccc(NCc2ccc(Cl)cc2)n1", "Potency": "inactive"}
{"smiles": "CCCNc1ncnc2ccc(-c3ccc4c(c3)OCO4)cc12", "Potency": "0.0582 µM (active)"}
{"smiles": "c1nc(NC[C@@H]2CCCO2)c2cc(-c3ccc4c(c3)OCO4)ccc2n1", "Potency": "0.0292 µM (active)"}
{"smiles": "Brc1cncc(CNc2ccnc(-c3ccc4c(c3)OCO4)n2)c1", "Potency": "8.23 µM (active)"}
{"smiles": "c1cc(-c2ccc3c(c2)OCO3)nc(Nc2ccc3c(c2)OCO3)n1", "Potency": "0.116 µM (active)"}
{"smiles": "COc1ccc(-c2ccnc(NCc3ccc(Cl)c(Cl)c3)n2)cc1", "Potency": "0.184 µM (active)"}
{"smiles": "CN(C)c1ccc(-c2nccc(NCc3ccccc3)n2)cc1", "Potency": "inactive"}
{"smiles": "c1ccc2ncc(CNc3ccnc(-c4ccc5c(c4)OCO5)n3)cc2c1", "Potency": "29.2 µM (active)"}
{"smiles": "Clc1ccc(Nc2nccc(-c3ccc4c(c3)OCO4)n2)cc1", "Potency": "0.368 µM (active)"}
{"smiles": "CCNC(=O)c1ccc(-c2ccc3ncnc(NCC4CCCO4)c3c2)o1", "note": "(stereo not given)", "Potency": "0.328 µM (active)"}
{"smiles": "COc1ccc(CNc2ccnc(-c3ccc(N(C)C)cc3)n2)cc1", "Potency": "inactive"}
{"smiles": "CC(C)(C)CNc1ncnc2ccc(-c3ccc(C(=O)O)o3)cc12", "Potency": "0.463 µM (active)"}
{"smiles": "Fc1cncc(CNc2ccnc(-c3ccc4c(c3)OCO4)n2)c1", "Potency": "8.23 µM (active)"}
{"smiles": "c1cncc(CNc2ccnc(-c3ccc4[nH]ncc4c3)n2)c1", "Potency": "0.146 µM (active)"}
{"smiles": "Clc1ccc(CNc2ccnc(-c3ccc4c(c3)OCO4)n2)cc1Cl", "Potency": "13 µM (active)"}
{"smiles": "CN(C)c1ccc(-c2nccc(NCc3cccs3)n2)cc1", "Potency": "9.23 µM (active)"}
{"smiles": "COc1ccc(-c2ccnc(NCc3ccc(Cl)cc3)n2)cc1", "Potency": "0.184 µM (active)"}
{"smiles": "O=C(O)c1ccc(-c2ccc3ncnc(N4CCOCC4)c3c2)o1", "Potency": "0.582 µM (active)"}
{"smiles": "Clc1ccc(CNc2ccnc(-c3cccnc3)n2)cc1", "Potency": "16.4 µM (active)"}
{"smiles": "Brc1cc(Br)cc(CNc2ccnc(-c3ccc4c(c3)OCO4)n2)c1", "Potency": "5.82 µM (active)"}
{"smiles": "c1cncc(CNc2nccc(-c3ccc4[nH]ncc4c3)n2)c1", "Potency": "0.026 µM (active)"}
{"smiles": "Cc1csc(CNc2ncnc3ccc(-c4ccc(C(=O)O)o4)cc23)n1", "Potency": "0.292 µM (active)"}
{"smiles": "Fc1cc(CNc2ccnc(-c3ccc4c(c3)OCO4)n2)cc(F)c1F", "Potency": "23.2 µM (active)"}
{"smiles": "Fc1ccc(CNc2ccnc(-c3ccc4c(c3)OCO4)n2)cc1Br", "Potency": "13 µM (active)"}
{"smiles": "COc1ccc(CNc2ccnc(-c3c(C)noc3C)n2)cc1", "Potency": "inactive"}
{"smiles": "COc1cccc(-c2nccc(NCc3ccc(Cl)cc3)n2)c1", "Potency": "13 µM (active)"}
{"smiles": "c1nc(NCCC2CCCO2)c2cc(-c3ccc4c(c3)OCO4)ccc2n1", "note": "(stereo not given)", "Potency": "0.0519 µM (active)"}
{"smiles": "COc1cccc(-c2ncccn2)c1", "Potency": "14.6 µM (active)"}
{"smiles": "COc1ccc(-c2nccc(NCc3ccc(Cl)c(Cl)c3)n2)cc1", "Potency": "11.6 µM (active)"}
{"smiles": "CN(CC1CCCCC1)c1ncnc2ccc(-c3ccc4c(c3)OCO4)cc12", "Potency": "0.184 µM (active)"}
{"smiles": "c1coc(-c2ccnc(-c3ccc4c(c3)OCO4)n2)c1", "Potency": "8.23 µM (active)"}
{"smiles": "O=[N+]([O-])c1cc(Nc2nccc(-c3ccc4c(c3)OCO4)n2)cc(C(F)(F)F)c1", "Potency": "0.104 µM (active)"}
{"smiles": "Clc1ccc(CNc2ncncc2-c2ccc3c(c2)OCO3)cc1", "Potency": "5.82 µM (active)"}
{"smiles": "CN(C)c1ccc(-c2ncccn2)cc1", "Potency": "inactive"}
